Lassa entry inh = qHTS for Inhibitors of binding or entry into cells for Lassa Virus; Potency, µM (series often up to 37.9 µM), for the others: top-dose activity change, negative = inhibition, most hits filed as inhibitors; 300,000 tested, 1.2% active; AID 540256, 2011; Lassa virus pseudotype entry inhibition, cell reporter; calls by dose curve; tested in HEK293 cells; note: potency is the fitted concentration of half-maximal effect; % is set by controls: 0 for no effect and ±100 for the full control effect; nearly all actives have a fitted effect of over 50% in size
Shiga toxin inh = A qHTS for Small Molecule Inhibitors of Shiga Toxin; 290,000 tested, 9.2% active; AID 2315, 2010; Vero cells, Shiga toxin protein synthesis inhibition reporter; inhibition, % at 38.7 µM; in the data active = inhibition mostly above about 28%, no sharp cut-off; inactive = mostly below about 43%; note: 0% is about no effect
VACV Venus inh = qHTS for Stage-Specific Inhibitors of Vaccinia Orthopoxvirus: Venus Reporter Primary qHTS; Vaccinia virus Venus reporter expression, fluorescence; AID 720580, 2013; Potency, µM (titrated, usually from 36.5 µM), for inactives: at the top dose activity change, negative = inhibition, usual class: inhibitors; 330,000 tested, 0.46% active; calls by dose curve; tested in A549 cells; note: potency is the fitted concentration of half-maximal effect; % is set by controls: 0 for no effect and ±100 for the full control effect; nearly all actives have a fitted effect of over 30% in size
MARV entry inh = qHTS for inhibitors of binding or entry into cells for Marburg Virus; Marburg virus pseudotyped entry inhibition, cell reporter; Potency, µM (titrated, usually from 37.8 µM), for the others: at the highest dose activity change, negative = inhibition, actives largely listed as inhibitors; 300,000 tested, 1.8% active; AID 540276, 2011; calls by dose curve; tested in HEK293 cells; note: potency is the fitted concentration of half-maximal effect; % is set by controls: 0 for no effect and ±100 for the full control effect
CHX counter = Cycloheximide Counterscreen for Small Molecule Inhibitors of Shiga Toxin; cell reporter, cycloheximide protein synthesis inhibition counterscreen; max response, %; 300,000 tested, 12% active; in the data active = max response mostly above about 13%, no sharp cut-off; inactive = mostly below about 14%; note: read at 38.3 µM for the half of the compounds with a filed dose; 0% is about no effect
VACV mCherry inh = qHTS for Stage-Specific Inhibitors of Vaccinia Orthopoxvirus: mCherry Reporter Primary qHTS. 310,000 tested, 0.63% active. Potency, µM (series often up to 36.5 µM), for inactives: at the top dose activity change, negative = inhibition, hits mostly inhibitors. Vaccinia virus mCherry reporter infection, fluorescence; calls by dose curve; tested in A549 cells; note: potency is the fitted concentration of half-maximal effect; % is set by controls: 0 for no effect and ±100 for the full control effect; nearly all actives have a fitted effect of over 35% in size
Starred values were filed as active, the others as inactive; i = inactive; ? = inconclusive; nt = no result shown; ! = a repeat was not active; [ ] = remark or other dose. The entries come from a sample that favours hits as a whole.

SMILES | Lassa entry inh | Shiga toxin inh | VACV Venus inh | MARV entry inh | CHX counter | VACV mCherry inh
Cc1cccc(NC(=O)c2c(O)c3ccccc3[nH]c2=O)c1 | nt | 38* | nt | nt | 33* | nt
O=C(CNC(=O)c1cccc(F)c1)N/N=C/c1cccnc1 | nt | 2 | nt | nt | 7 | nt
CC(C)c1c(C(=O)N2CCN(CCO)CC2)cnn1-c1nccc(-c2cccs2)n1 | nt | nt | -7% | nt | nt | -14%
Cc1cccc(CC(=O)NC2CC(=O)N(c3ccccc3)C2)c1 (stereo not drawn) | 1%[46.1 µM] | nt | -12%[7.34 µM] | nt | nt | -4%[7.34 µM]
Cc1ccc2c(COC(=O)c3ccccc3Br)cc(=O)oc2c1 | -15%[46.1 µM] | 98* | -6% | ? | 34* | -3%
CCOC(=O)c1c(NC(=O)c2cccs2)sc(C)c1CC | -17% | 12 | -10% | ? | 4 | -7%
COc1ccc(S(N)(=O)=O)cc1C(=O)OCC(=O)NC(C)(C#N)C1CC1 (stereo not drawn) | 11% | nt | -12% | ? | nt | i
Cc1ccc(Nc2ncnc3c2oc2ccccc23)cc1 | -3% | 100 | -18% | ? | 45* | nt
COc1ccc(OCCNC(=O)c2ccc(C)cc2)cc1 | -19%[46.1 µM] | 56* | 2% | ? | 29* | -4%
CCCCNC(=O)COC(=O)c1ccc(NC(C)=O)cc1 | 13%[46.1 µM] | -5 | -7% | 2%[46.1 µM] | 1 | i
O=C(COC(=O)CNC(=O)C1CCCCC1)Nc1ccc2ccccc2c1 | 15% | 17 | -8% | 24% | 16 | -14%
O=C(NCCc1ccccc1)c1oc2ccccc2c1COc1ccccc1 | 9% | 39* | -3% | ? | 26* | -19%
O=S(=O)(c1ccc(Cl)cc1)N1CCN(S(=O)(=O)c2ccc3c(c2)OCCO3)CC1 | nt | -7 | nt | nt | -8 | nt
Clc1cnc(Oc2ccc(Oc3ncc(Cl)cc3Cl)cc2)c(Cl)c1 | ? | 2 | -4% | 1µM*! | 15 | -8%
COC(=O)c1ccc(NC(=S)NC(=O)C2CCC2)cc1 | ? | 64* | 8% | 19%[46.1 µM] | 26* | -5%
Oc1ccc(Cl)cc1CNc1nccs1 | ? | 17 | ? | 14%[46.1 µM] | 9 | ?
COc1ccc(Cc2noc(-c3ccc([N+](=O)[O-])cc3)n2)cc1OC | nt | -14 | nt | nt | -3 | nt
O=C(OCc1ccc(Br)cc1)c1cccnc1Cl | 13% | 73 | 10% | 3%[46.1 µM] | 27* | 21%
CCS(=O)(=O)N1CCCC(c2nc(-c3cccc(OC)c3)no2)C1 (stereo not drawn) | -3% | 104* | -8% | 1% | 42* | -20%
O=[N+]([O-])/C=C/c1c(Cl)cccc1Cl | -5% | nt | -17% | 10µM* | nt | -6%
O=C(Nc1ccc(F)c(F)c1)c1cccnc1 | 15% | -8 | -19% | 2% | 1 | nt
N/C(Cc1cccs1)=N\OC(=O)COc1ccccc1 | 14% | 33 | ? | ? | 22* | nt
CC(=O)Nc1cc2c(cc1C(=O)c1ccc(C)cc1)OCCO2 | 1% | -14 | -15% | -13% | -1 | nt
O=C1c2ccccc2C(=O)C1(CO)c1ccccc1 | 23% | 106* | -5% | 6%[46.1 µM] | 34* | 0%
COc1ccc(CC(=O)Nc2ccc(-c3noc(-c4cccc(OC)c4)n3)cc2)cc1 | ? | -2 | -14% | 3% | 1 | -4%
SMILES | Lassa entry inh | Shiga toxin inh | VACV Venus inh | MARV entry inh | CHX counter | VACV mCherry inh
CCCCCCNCC1OCc2ccccc2CO1 | 0% | -7 | -7% | 28% | 2 | i
C/C(=C\C(=O)Nc1nccs1)c1ccccc1 | 96%[14.3 µM] | 116* | -1% | 17% | 57* | -6%
O=C(CCS(=O)(=O)c1ccccc1)Nc1ncc([N+](=O)[O-])s1 | 15%[46.1 µM] | 6 | ? | -7%[46.1 µM] | -1 | -12%
CC(C)(C)OC(=O)N1CCC(c2c(C(=O)N3CCN(c4ccccn4)CC3)cnn2-c2ccc(F)cc2)CC1 | ? | nt | 1% | nt | nt | -4%
O=C(OCC(=O)N1CCCCC1)c1cccs1 | ? | nt | 3% | ? | nt | ?
CN(C)c1ccc(NC(=O)Nc2cccc3ccccc23)cc1 | nt | 77* | -3% | nt | 36* | ?
Cc1cc(C)c2c(c1)c(C)cc1nnc(SCC(=O)c3ccccc3)n12 | 0%[46.1 µM] | nt | -10% | 13%[46.1 µM] | nt | -13%
O=C(Nc1cccc(Cl)c1)Nc1ccccc1C(=O)O | nt | 47* | nt | nt | 24* | nt
CC(=O)Nc1nc2ccc(NC(=O)c3ccco3)cc2s1 | 22% | 55* | -20% | ? | 45* | -17%
CS(=O)(=O)Nc1cccc(-c2cc(F)c(S(=O)(=O)N3CCN(S(=O)(=O)c4ccc5c(c4)OCCO5)CC3)cc2F)c1 | nt | -1 | nt | nt | -2 | nt
COc1cc([N+](=O)[O-])ccc1NC(=O)NNC(=O)c1sccc1C | 9%[46.1 µM] | 35* | 4% | ? | 26* | -18%
COc1ccc(-c2nc3n(n2)C(=O)C[C@@H](c2ccco2)S3)cc1 | nt | nt | nt | 10% | nt | nt
Cc1cc2cc(OCc3ccccc3)ccc2n1C | nt | 31* | nt | nt | 25* | nt
COC(=O)c1cnn(-c2ccc(C(=O)Nc3cc(OC)c(OC)c(OC)c3)cc2)c1N | -2%[46.1 µM] | nt | 5% | nt | nt | 6%
Cc1ccc(CNS(=O)(=O)c2ccc([N+](=O)[O-])cc2)cc1 | nt | nt | nt | nt | 3 | nt
O=C(/C=C/N1CCOCC1)c1coc2ccccc12 | ? | 63* | 8% | ? | 35* | i
CCCOc1ccccc1/C=C(\C#N)C(=O)Nc1cccc(C)n1 | 4% | 29* | -10% | 4% | 14* | -15%
Cc1cc(C(=O)N2CCN(c3ccccc3)CC2)no1 | -5% | 2 | nt | 9% | -4 | nt
COc1ccc2sc3ccccc3c(=O)c2c1 | ? | 81* | -8% | -16% | 44* | -16%
CC(=O)c1ccc(NC(=O)c2ccc(CN3C(=O)CCn4nc(C)cc43)cc2)cc1 | 24%[46.1 µM] | nt | -3% | nt | nt | -3%
CS(=O)(=O)N1CCCC(c2nc(-c3ccc(S(=O)(=O)NCc4ccccc4)cc3)no2)C1 (stereo not drawn) | ? | -25 | nt | 0.13µM*! | -2 | nt
OC1C=C2CCN3Cc4cc5c(cc4C(C1O)C23)OCO5 (stereo not drawn) | nt | nt | 7.1µM* | nt | nt | ?
COc1ccc(N=Cc2nc(-c3ccccc3)oc2OC(=O)c2ccccc2)cc1 | ? | 67* | nt | -43% | 59* | nt
COc1ccc(/C=N/NC(=S)SC)cc1OC | nt | 22 | nt | nt | 18* | nt
CC(=O)NCCC(=O)N1CCc2c([nH]c3ccccc23)C1c1cccc(Cl)c1 (stereo not drawn) | -3% | 37 | -9% | ? | -2 | -22%
C/C(=N\NC(=O)c1cccc(Br)c1)c1cccnc1 | ? | 51* | -10% | 27%[46.1 µM] | 23* | ?
Cc1ccc(C(=O)Nc2ccc(Cl)cc2C(=O)c2ccccc2)cc1 | -17% | nt | nt | -23% | nt | nt

Source: PubChem
